Screening data deposited in PubChem BioAssay by Sanford-Burnham Center for Chemical Genomics.
CYP2C9 activ – human CYP2C9 activators, primary screen, biochemical, luminescence; 96,000 compounds, 1.4% hits; AID 1024, 2008; recombinant CYP2C9, luciferin-H conversion; hits give high values; factor 1 = untreated enzyme, 0 = blocked; activation factor at 5 µM; Cytochrome P450 2C9 (Homo sapiens), P11712;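 active = activation factor of 2 or more for CYP2C9 at a 5 µM dose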;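 also: 0 = sulfaphenazole-blocked wells and 1 = vehicle-only wells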
CYP2C19 act – human CYP2C19 activators, primary screen, biochemical, luminescence. recombinant CYP2C19, luciferin-H EGE luminescence; hits give high values; 0 = fully inhibited enzyme, 1 = untreated enzyme. activation factor at 5 µM. 96,000 tested, under 10 active. AID 1025, 2008;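 active = activation factor of at least 2 at 5 µM in the primary screen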;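 also: 0 = wells with 2.5 mM tranylcypromine and 1 = vehicle-only wells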
CYP2C9 inh – blockers of cytochrome P450 2C9 activity – biochemical, luminescence, ADME assay, primary screen; P11712; AID 777, 2007; 96,000 compounds, 20% hits; inhibition, % at 5 µM; CYP2C9 Supersomes, luciferin-H conversion;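 active = blocking of liver enzyme CYP2C9 beyond about 50% at 5 µM, limit read from the data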
CYP2C19 inh – blockers of cytochrome P450 2C19 activity – biochemical, luminescence, ADME assay, primary screen | CYP2C19 Supersomes, luciferin-H EGE luminescence, 30 min | AID 778, 2007 | inhibition, % at 5 µM | 96,000 compounds, 21% hits;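 active = CYP2C19 inhibition above a set limit at 5 µM in the primary screen, cut at about 50% in these data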;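 also: plate controls were negative control wells for no effect and 2.5 mM tranylcypromine positive control for full effect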
PLAP act – PLAP enzyme activators, biochemical, luminescence, HTS. Alkaline phosphatase, placental type (Homo sapiens), P05187. purified PLAP enzyme, luminescent substrate read-out; hits give high values. activation fold at 20 µM. 96,000 compounds, 1.2% hits. AID 696, 2007; in the data active = activation fold above about 2
Target sequence (P05187 whole entry, looked up): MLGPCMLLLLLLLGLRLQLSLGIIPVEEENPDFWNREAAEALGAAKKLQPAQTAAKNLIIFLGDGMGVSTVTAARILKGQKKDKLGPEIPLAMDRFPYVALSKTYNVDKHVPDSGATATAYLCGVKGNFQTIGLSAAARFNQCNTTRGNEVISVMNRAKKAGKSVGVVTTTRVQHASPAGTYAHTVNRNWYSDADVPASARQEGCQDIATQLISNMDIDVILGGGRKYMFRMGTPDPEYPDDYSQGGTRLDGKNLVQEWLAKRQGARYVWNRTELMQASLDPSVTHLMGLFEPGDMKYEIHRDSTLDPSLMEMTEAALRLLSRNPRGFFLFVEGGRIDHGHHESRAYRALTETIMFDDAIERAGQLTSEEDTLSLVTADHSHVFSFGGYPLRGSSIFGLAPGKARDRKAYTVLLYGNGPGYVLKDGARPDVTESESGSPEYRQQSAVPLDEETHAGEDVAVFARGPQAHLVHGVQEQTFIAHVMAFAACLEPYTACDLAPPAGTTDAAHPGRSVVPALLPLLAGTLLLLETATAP
Numbers without * were called inactive. The list is not random: actives were taken first. Their share in the collection is about 31%.

How did Cc1c(C(N)=O)c(N)c(C(=O)c2ccccc2)n1-c1ccccc1 do in these assays?
CYP2C9 activ: 0.9; CYP2C19 act: 0.7; CYP2C9 inh: 12; CYP2C19 inh: 26; PLAP act: 0.8

Results for CCN1CCN(C(c2cc3cc4c(cc3[nH]c2=O)OCO4)c2nnnn2C(C)(C)CC)CC1 (centres undefined) ?
CYP2C9 activ: 1.2; CYP2C19 act: 1.2; CYP2C9 inh: -16; CYP2C19 inh: -16; PLAP act: 1.3

Results for COc1ccc(NC(=O)c2cc(-c3cc(C)cc(C)c3O)n[nH]2)cc1Cl ?
CYP2C9 activ: 0.9; CYP2C19 act: 0.6; CYP2C9 inh: 10; CYP2C19 inh: 39; PLAP act: 1

Results for CCSc1n[nH]c(=O)[nH]c1=O ?
CYP2C9 activ: 1; CYP2C19 act: 1; CYP2C9 inh: 2; CYP2C19 inh: -1; PLAP act: 1.1

How did O=C(CN1CCN(Cc2ccccc2Cl)C1=O)NCc1ccco1 do in these assays?
CYP2C9 activ: 0.9; CYP2C19 act: 1; CYP2C9 inh: 14; CYP2C19 inh: -2; PLAP act: 1.1

How did N=C1C(c2ccccc2)=C(O)C2CCc3ccccc3N12 (centres undefined) do in these assays?
CYP2C9 activ: 1.2; CYP2C19 act: 1.2; CYP2C9 inh: -18; CYP2C19 inh: -20; PLAP act: 0.9

Results for Cc1cc(C)cc(-n2c(C)cc(C(=O)CSc3nnnn3C)c2C)c1 ?
CYP2C9 activ: 0.4; CYP2C19 act: 0.4; CYP2C9 inh: 64*; CYP2C19 inh: 61*; PLAP act: 1.5

Results for CCOc1cc(Br)ccc1S(=O)(=O)N1CC(C)OC(C)C1 (centres undefined) ?
CYP2C9 activ: 0.9; CYP2C19 act: 0.9; CYP2C9 inh: 12; CYP2C19 inh: 11; PLAP act: 1.1

Results for CCOc1ccc2nc(SCc3ccc(C(=O)OC)o3)[nH]c2c1 ?
CYP2C9 activ: 0.2; CYP2C19 act: 0.2; CYP2C9 inh: 80*; CYP2C19 inh: 83*; PLAP act: 2.2*

Results for CCC(C)C(=O)N1c2ccccc2C(=C2SC(C(=O)OC)=C(C(=O)OC)S2)C(=S)C1(C)C (centres undefined) ?
CYP2C9 activ: 0.3; CYP2C19 act: 0.2; CYP2C9 inh: 72*; CYP2C19 inh: 76*; PLAP act: 1.1

What do the screens show for `Cc1cc(NC(=O)CSc2nc(C3CCCCC3)nc3ccccc23)no1`?
CYP2C9 activ: 0.7; CYP2C19 act: 0.8; CYP2C9 inh: 25; CYP2C19 inh: 23; PLAP act: 0.9

What do the screens show for `Cc1ccc2c(c1)sc[n+]2Cc1ccccc1`?
CYP2C9 activ: 0.3; CYP2C19 act: 0.3; CYP2C9 inh: 68*; CYP2C19 inh: 66*; PLAP act: 0.9

What do the screens show for `CCOC(=O)c1cnc(Nc2nc3ccccc3o2)nc1CN1CCN(C)CC1`?
CYP2C9 activ: 1; CYP2C19 act: 1; CYP2C9 inh: -5; CYP2C19 inh: 4; PLAP act: 2*

How did COc1cccc(NC(=O)c2cccc(OC)c2OC)c1 do in these assays?
CYP2C9 activ: 1.7; CYP2C19 act: 0.2; CYP2C9 inh: -73; CYP2C19 inh: 81*; PLAP act: 1.2

Results for COc1ccc(S(=O)(=O)NCC(=O)N(CC(=O)NCC2CCCO2)c2cc(C)ccc2C)cc1 (centres undefined) ?
CYP2C9 activ: 0.9; CYP2C19 act: 0.8; CYP2C9 inh: 12; CYP2C19 inh: 17; PLAP act: 1.6

What do the screens show for `C=CCNc1nnc(-c2ccncc2)s1`?
CYP2C9 activ: 0.9; CYP2C19 act: 0.2; CYP2C9 inh: 7; CYP2C19 inh: 77*; PLAP act: 0.9

Results for CCN1C(=O)c2cccc3c(S(=O)(=O)Nc4ncccc4C)ccc1c23 ?
CYP2C9 activ: 0.4; CYP2C19 act: 0.8; CYP2C9 inh: 56*; CYP2C19 inh: 23; PLAP act: 1.2
